Laboratory results: PubChem BioAssay (EPA / NIEHS)
Results filed as inconclusive are left out. Active and inactive are the calls of the source. The calls were made as follows, unless noted: active = hit-call score of the fitted dose curve at least 0.9, where 1 is the maximum; inactive = score below 0.9.

Columns and labels:
[1] = BSK_LPS_SRB: Viability Assessment in the BioMAP Diversity Plus: LPS Assay (AID 2283079); details: primary human HUVEC with PBMC;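 also: total protein by sulforhodamine B absorbance as a cytotoxicity measure; measured one day after compound addition; fitted in both directions against DMSO so loss or gain of signal counts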
Outline: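 Overt cytotoxicity was gauged by sulforhodamine B total-protein staining in a primary human vascular endothelial and mononuclear cell co-culture 24 h post-dosing. Activity was fitted in both directions relative to DMSO.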

[2] = read-out: Interleukin-1 alpha (IL1a), IL1A (gene 3552); assay: BSK_LPS_IL1a: BioMAP Diversity Plus: LPS Assay for Interleukin-1 alpha (IL1a) Biomarker Activity (AID 2283080); details: primary human HUVEC with PBMC; actives raise or lower the signal
Outline: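 Measured: IL-1 alpha via ELISA at 24 h in LPS-activated human umbilical vein endothelium–PBMC co-culture. Baseline: DMSO, bidirectional fitting.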

[3] = read-out: Monocyte Chemoattractant Protein-1 (MCP1), CCL2 (gene 6347); assay: BSK_LPS_MCP1: BioMAP Diversity Plus: LPS Assay for Monocyte Chemoattractant Protein-1 (MCP1) Biomarker Activity (AID 2283081); details: primary human HUVEC with PBMC; actives raise or lower the signal;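 as to AC50: secreted MCP-1 protein quantified by ELISA in culture supernatant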
Outline: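 LPS-stimulated HUVEC/PBMC co-culture; chemical, 24 h; MCP-1 by ELISA; bidirectional fit vs DMSO; cytotoxicity via SRB (0.1% stain, 10% TCA fix, 560 nm) in parallel wells.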

[4] = BSK_LPS_PGE2: BioMAP Diversity Plus: LPS Assay for Prostaglandin E2 (PGE2) Biomarker Activity (AID 2283082); details: primary human HUVEC with PBMC; actives raise or lower the signal;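 as to AC50: secreted prostaglandin E2 measured by ELISA in LPS-stimulated co-culture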
Outline: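 Primary human endothelial cells and blood mononuclear cells, co-cultured with LPS, receive test chemical; PGE2 ELISA follows at 24 h, with SRB-stained parallel cultures flagging cytotoxicity.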

[5] = read-out: Tissue Factor, F3 (gene 2152); assay: BSK_LPS_TissueFactor: BioMAP Diversity Plus: LPS Assay for Tissue Factor Biomarker Activity (AID 2283084); details: primary human HUVEC with PBMC; actives raise or lower the signal
Outline: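 In this co-culture system of umbilical vein endothelium with PBMC, stimulated with LPS, cell-surface CD142 is detected by ELISA at 24 h. Endpoint values derive from bidirectional fitting, DMSO serving as baseline.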

[6] = read-out: Tumor necrosis factor (Homo sapiens) (UniProt P01375); assay: BSK_LPS_TNFa: BioMAP Diversity Plus: LPS Assay for Tumour Necrosis Factor alpha (TNFa) Biomarker Activity (AID 2283085); details: primary human HUVEC with PBMC; actives raise or lower the signal;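 as to AC50: TNFa protein level quantified by ELISA in the co-culture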
Outline: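 ELISA-based TNFa endpoint in a human endothelial–PBMC co-culture sampled 24 h post-exposure. Curves were fitted in both directions using DMSO as baseline of activity.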

[7] = read-out: Vascular cell adhesion molecule 1 (VCAM1), VCAM1 (gene 7412); assay: BSK_LPS_VCAM1: BioMAP Diversity Plus: LPS Assay for Vascular cell adhesion molecule 1 (VCAM1) Biomarker Activity (AID 2283086); details: primary human HUVEC with PBMC; actives raise or lower the signal
Outline: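 Measured by ELISA: VCAM-1 in LPS-activated HUVEC/PBMC co-cultures 24 h after treatment. Values reflect bidirectional fitting with DMSO as baseline.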

CD38, CD38 (gene 952) = assay: BSK_SAg_CD38: BioMAP Diversity Plus: SAg Assay for CD38 Biomarker Activity (AID 2283087); details: primary human HUVEC with PBMC; actives raise or lower the signal
Outline: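 Measures CD38 on a human endothelial/PBMC co-culture driven by SEB and TSST-1, 24 h after compound exposure, using ELISA with fluorescence detection; DMSO defines baseline for bidirectional curve fitting.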

CD40, CD40 (gene 958) = assay: BSK_SAg_CD40: BioMAP Diversity Plus: SAg Assay for CD40 Biomarker Activity (AID 2283088); details: primary human HUVEC with PBMC; actives raise or lower the signal
Outline: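 Fluorescence ELISA read-out of CD40 from umbilical vein endothelium plus peripheral blood mononuclear cells, sampled 24 h after dosing. Values come from bidirectional curve fitting with DMSO as baseline.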

CD69, CD69 (gene 969) = assay: BSK_SAg_CD69: BioMAP Diversity Plus: SAg Assay for CD69 Biomarker Activity (AID 2283089); details: primary human HUVEC with PBMC; actives raise or lower the signal;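 as to AC50: cell surface CD69 protein quantified by ELISA with fluorescence detection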
Outline: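 Values derive from bidirectional fitting relative to DMSO vehicle. Cells: umbilical vein endothelium plus peripheral blood mononuclear cells, treated 24 h before fluorescent ELISA for CD69.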

[8] = read-out: Monocyte Chemoattractant Protein-1 (MCP1), CCL2 (gene 6347); assay: BSK_SAg_MCP1: BioMAP Diversity Plus: SAg Assay for Monocyte Chemoattractant Protein-1 (MCP1) Biomarker Activity (AID 2283090); details: primary human HUVEC with PBMC; actives raise or lower the signal
Outline: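 Values derive from bidirectional fitting of ELISA-measured MCP1 against DMSO controls. Readings were taken 24 h after dosing human vascular endothelial cells co-cultured with peripheral blood mononuclear cells under superantigen stimulation.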

[9] = read-out: E-selectin (Homo sapiens) (UniProt P16581); assay: BSK_SAg_Eselectin: BioMAP Diversity Plus: SAg Assay for Eselectin Biomarker Activity (AID 2283091); details: primary human HUVEC with PBMC; actives raise or lower the signal
Outline: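 Primary human endothelial cells and peripheral blood mononuclear cells were co-cultured and exposed to chemical for 24 hours. E-selectin levels were then quantified by ELISA, with bidirectional curve fitting normalised to DMSO controls.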

[10] = read-out: Monokine induced gamma interferon (MIG), CXCL9 (gene 4283); assay: BSK_SAg_MIG: BioMAP Diversity Plus: SAg Assay for Monokine induced gamma interferon (MIG) Biomarker Activity (AID 2283092); details: primary human HUVEC with PBMC; actives raise or lower the signal
Outline: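 Values reflect bidirectional fitting of ELISA-measured MIG against DMSO vehicle, taken 24 h after dosing of a co-culture of human umbilical vein endothelial cells and peripheral blood mononuclear cells.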

[11] = BSK_SAg_PBMCCytotoxicity: PBMC Cytotoxicity Assessment in the BioMAP Diversity Plus: SAg Assay (AID 2283093); details: primary human HUVEC with PBMC;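 also: PBMC viability measured as Alamar Blue reduction fluorescence at 546/580 nm; fitted both ways against DMSO so a hit may be loss or gain of signal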;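 as to AC50: PBMC superantigen activated with SEB plus TSST-1 one hour after compound addition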
Outline: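 Alamar Blue reduction (6 h, ex/em 546/580 nm) read after 90 h culture of PBMC pre-dosed 1 h then stimulated with SEB plus TSST-1, 20 ng/mL each. Gain or loss of signal fitted relative to DMSO.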

[12] = read-out: Interleukin-8 (IL8), CXCL8 (gene 3576); assay: BSK_SAg_IL8: BioMAP Diversity Plus: SAg Assay for Interleukin-8 (IL8) Biomarker Activity (AID 2283094); details: primary human HUVEC with PBMC; actives raise or lower the signal
Outline: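 Primary human endothelial cells with PBMC, exposed 24 h; IL-8 determined by ELISA, analysed bidirectionally relative to DMSO.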

[13] = BSK_SAg_Proliferation: Cell Proliferation Assessment in the BioMAP Diversity Plus: SAg Assay (AID 2283095); details: primary human HUVEC with PBMC;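 also: relative cell number as total protein by SRB absorbance in sub-confluent culture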
Outline: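 A human primary co-culture of umbilical vein endothelium and blood mononuclear cells receives compound; relative cell number is quantified at 96 h by SRB staining and 560 nm absorbance, with DMSO-referenced bidirectional curve fitting.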

[14] = BSK_SAg_SRB: Viability Assessment in the BioMAP Diversity Plus: SAg Assay (AID 2283096); details: primary human HUVEC with PBMC;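 also: cells read one day after compound addition; hits may be either gain or loss of signal compared with DMSO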
Outline: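 SRB absorbance at 560 nm served as the viability read-out. Cells (HUVEC plus peripheral blood mononuclear cells) were TCA-fixed and stained 24 h post-dosing; activity fitted in both directions against DMSO controls.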

[15] = target: human CYP19A1, CYP19A1 (gene 1588) (UniProt P11511); assay: NVS_ADME_hCYP19A1: NovaScreen (NVS) CYP450-related Enzyme Activity (ADME) Assay for human CYP19A1 (AID 2283098; active = hit-call score of the fitted dose curve at least 0.9, where 1 is the maximum;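 also: potency for inhibitors seen as loss of fluorescent enzyme signal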)
Chain of human CYP19A1, CYP19A1 (gene 1588) (P11511 whole entry, looked up): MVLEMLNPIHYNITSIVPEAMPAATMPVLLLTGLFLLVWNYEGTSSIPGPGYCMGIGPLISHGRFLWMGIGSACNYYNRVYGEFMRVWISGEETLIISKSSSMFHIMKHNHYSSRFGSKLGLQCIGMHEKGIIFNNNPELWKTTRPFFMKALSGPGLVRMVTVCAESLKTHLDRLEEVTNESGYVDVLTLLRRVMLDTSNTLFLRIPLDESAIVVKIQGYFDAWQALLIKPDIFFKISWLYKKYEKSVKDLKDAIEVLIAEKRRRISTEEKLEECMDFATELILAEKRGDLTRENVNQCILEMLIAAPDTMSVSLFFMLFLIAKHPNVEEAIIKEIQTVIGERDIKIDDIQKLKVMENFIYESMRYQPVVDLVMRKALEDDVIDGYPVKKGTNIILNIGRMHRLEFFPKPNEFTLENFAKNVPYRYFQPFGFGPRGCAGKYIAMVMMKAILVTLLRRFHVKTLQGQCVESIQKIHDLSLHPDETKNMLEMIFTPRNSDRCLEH
Outline: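 Primary testing was in duplicate at a single 10 uM concentration, with actives followed up in concentration-response series. Fluorescence read-out of recombinant enzyme activity at 0.5 h, cell-free. Acetonitrile was the negative-control baseline.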

Measured: AC50

Chain of Tumor necrosis factor (Homo sapiens) (P01375 whole entry, looked up): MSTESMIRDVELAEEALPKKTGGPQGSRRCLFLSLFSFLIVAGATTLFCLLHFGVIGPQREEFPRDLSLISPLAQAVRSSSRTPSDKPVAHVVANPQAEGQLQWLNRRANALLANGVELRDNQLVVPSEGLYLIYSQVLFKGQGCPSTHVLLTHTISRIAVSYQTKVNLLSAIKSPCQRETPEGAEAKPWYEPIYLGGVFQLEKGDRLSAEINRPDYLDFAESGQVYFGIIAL
Chain of E-selectin (Homo sapiens) (P16581 whole entry, looked up): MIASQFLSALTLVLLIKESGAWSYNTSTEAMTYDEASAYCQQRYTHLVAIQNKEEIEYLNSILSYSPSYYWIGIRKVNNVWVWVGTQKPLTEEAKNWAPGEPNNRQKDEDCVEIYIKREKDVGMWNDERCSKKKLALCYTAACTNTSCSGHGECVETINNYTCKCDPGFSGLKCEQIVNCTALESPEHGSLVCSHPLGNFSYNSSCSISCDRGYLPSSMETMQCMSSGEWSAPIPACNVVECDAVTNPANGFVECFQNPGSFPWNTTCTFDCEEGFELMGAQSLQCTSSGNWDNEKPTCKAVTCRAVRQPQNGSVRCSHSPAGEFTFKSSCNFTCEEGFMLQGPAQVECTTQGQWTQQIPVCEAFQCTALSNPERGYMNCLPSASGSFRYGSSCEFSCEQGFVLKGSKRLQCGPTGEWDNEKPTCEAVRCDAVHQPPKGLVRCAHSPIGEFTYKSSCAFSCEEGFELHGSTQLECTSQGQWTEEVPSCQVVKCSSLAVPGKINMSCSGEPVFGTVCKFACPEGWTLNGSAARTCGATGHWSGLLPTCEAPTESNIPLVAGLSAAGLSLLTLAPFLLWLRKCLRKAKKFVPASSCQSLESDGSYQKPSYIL

CCCCCCOC(=O)c1ccccc1C(=O)OCCCCCC
active: [3] 34.9 µM | [7] 20 µM | CD38, CD38 (gene 952) 32.1 µM | CD40, CD40 (gene 958) 32.9 µM | [9] 32.6 µM | [11] 35 µM | [12] 29 µM | [13] 28.6 µM
not listed: [15]
inactive: all other assays above

Oc1ccc(C(c2ccc(O)cc2)(C(F)(F)F)C(F)(F)F)cc1
active: [1] 28 µM | [2] 20.2 µM | [3] 27.5 µM | [4] 19.6 µM | [5] 37.9 µM | [6] 21.5 µM | [7] 23.9 µM | CD38, CD38 (gene 952) 20.6 µM | CD40, CD40 (gene 958) 18.3 µM | CD69, CD69 (gene 969) 26.6 µM | [9] 19.8 µM | [10] 32.4 µM | [11] 20.7 µM | [12] 18.1 µM | [14] 22.6 µM | [15] 7.19 µM

ClC(Cl)=C(c1ccc(Cl)cc1)c1ccc(Cl)cc1
active: [2] 26.6 µM | [3] 35.4 µM | [4] 8.02 µM | [5] 32.3 µM | [6] 31.8 µM | [7] 30.4 µM | CD38, CD38 (gene 952) 33.3 µM | CD40, CD40 (gene 958) 32.5 µM | CD69, CD69 (gene 969) 30.6 µM | [9] 32.2 µM | [10] 36 µM | [11] 15.4 µM | [12] 34.6 µM | [13] 18.4 µM | [14] 32 µM

CCCCCCCCOC(=O)c1ccccc1C(=O)OCCCCCCCC
active: [7] 7.64 µM | CD38, CD38 (gene 952) 11.2 µM | [11] 5.6 µM
not listed: [8] | [15]
inactive: all other assays above

O=C(NC(=O)c1cc(F)c(F)cc1Cl)Nc1cc(F)ccc1N1CCC(C(=O)O)CC1
active: [6] 10 µM
not listed: [8] | [15]
inactive: all other assays above

CCC(C)c1cc([N+](=O)[O-])cc([N+](=O)[O-])c1O (stereo unspecified)
active: [1] 20 µM | [2] 29.2 µM | [3] 15 µM | [4] 6.51 µM | [7] 20 µM | CD38, CD38 (gene 952) 18.7 µM | CD40, CD40 (gene 958) 14.3 µM | CD69, CD69 (gene 969) 12.4 µM | [9] 14.2 µM | [10] 31.7 µM | [11] 5.36 µM | [12] 8.89 µM | [13] 19.6 µM | [14] 18 µM
inactive: [5] | [6]
